Assay results reported in PubChem BioAssay AID1345083 (National Center for Advancing Translational Sciences (NCATS), 2018).
In all, about 94,000 compounds went through this assay and about 6,200 (6.6%) were called active. Inconclusive results (about 31%) are left out. The sample holds actives, similar compounds and a random draw of the others, so the mix is not that of the screen. A number with no mark means an inactive call. Calls follow the shape of the dose curve; as a rule, active = well fitted inhibition curve with a large enough effect; inconclusive = small, poorly fitted or top-dose-only effect; inactive = flat fitted curve, though single readings scatter.

assay: Cytotoxic Profiling in HEK 293 Cell Line of Diverse Libraries Using Quantitative High-Throughput Screening; conditions: HEK 293 viability, ATP luminescence (CellTiter-Glo), 48-72 h; series mostly up to 115 µM; activity change, negative = cytotoxicity: at the top concentration; also: nearly all actives have a fitted effect of over 60% in size
From the text: Cell-based phenotypic screening is a commonly used approach to discover biological pathways, novel drug targets, chemical probes and high-quality hit-to-lead molecules. Many hits identified from high-throughput screening campaign are ruled out through a series of follow-up potency, selectivity/specificity, and cytotoxicity assays. Prioritization of molecules with little or no cytotoxicity for a more in-depth downstream evaluation influence the future direction of projects, so cytotoxicity profiling of the screening libraries at early stage is essential for increasing the likelihood of candidate success. In this study, we analyzed results from a cell-based cytotoxicity screening campaign, comprising nearly 10,000 compounds in NCATS annotated libraries, and over 100,000 compounds in a diversity library, evaluated in four normal cell lines (HEK 293, NIH 3T3, CRL-7250 and HaCat) and a cancer cell line (KB 3-1, a HeLa subline) with overall screening outcomes, hit rates, pan-activity and selectivity. For the annotated library, we also examined the primary targets and mechanistic pathways regularly associated with cell death. To our knowledge, this is the first study to use high-throughput screening to profile large libraries for cytotoxicity assessment in both normal and cancer cell lines. In summary, the results generated here constitutes a valuable resource for the scientific community and provides insight on identifying cytotoxic compounds with particular mechanisms of action, and prioritizing compounds with suitable cytotoxicity profile for further evaluation.
HEK 293 cells were seeded into white 1536-well plates using a Multidrop Combi peristaltic dispenser (ThermoFisher, Waltham, MA) at a density of 250 cells/well in 5 uL of medium respectively. A pintool (Kalypsys) was used to transfer 23 nL of compound solution to the 1536-well assay plates. After 48 or 72 hr incubation at 37 degree Celsius, 5% CO2 and 95% humidity, 2.5 uL of CellTiter-Glo (Promega) was dispensed into each well using a dispenser (Aspect Automation, St. Paul, MN) with solenoid valves (Lee Valves, Westbrook CT). Plates were left at room temperature for 10 min before imaging the ATP-coupled luminescence using a ViewLux microplate imager (PerkinElmer, Waltham, MA).
% is scaled to controls: 0 for no effect and ±100 for the full control effect; potency is read from the fitted curve at half-maximal effect.

| SMILES | outcome | activity change, negative = cytotoxicity | Potency |
| --- | --- | --- | --- |
| Cc1cc(C)n(C2CN(c3cc(C4CC(O)C4)nc(C)n3)C2)n1 (stereo not drawn) |  | 3.05% |  |
| CC(=O)N1CCC(N2CCC[C@H]2c2nc(-c3ccc(-c4cncnc4)nc3)no2)CC1 | inactive |  |  |
| CCn1nccc1C(=O)N1CCC2(CC1)CC(N(Cc1ccc(F)cc1)C1CC1)CCO2 (stereo not drawn) |  |  | 39.8 µM (active) |
| CN(C)S(=O)(=O)N1C[C@@H]2CC[C@H](C1)N(Cc1ccccc1C#N)C2 | inactive |  |  |
| O=C(c1ccc2cc[nH]c2c1)N1CCCN(c2cc(-c3ccc(Cl)cc3)[nH]n2)CC1 |  |  | 39.8 µM (active) |
| COc1ccccc1C(=O)N1CCCN(c2ccc3nnc(C)n3n2)CC1 |  | -1.49% |  |
| C[C@H]1[C@@H]2[C@@H](O)C([C@H](C)C(=O)NCCN3CCOCC3)CC[C@@]2(C)CC[C@@H]1NC(=O)c1ccccc1 (stereo partly drawn) |  | -4.94% |  |
| CN1C[C@H](NCc2nccn2C)CCC[C@@H](C(=O)NC2CC2)CC1=O | inactive |  |  |
| COc1ccc(C)cc1NC(=O)CN1C(=O)NC(c2ccccc2Cl)C2=C1COC2=O (stereo not drawn) |  | -10.9% |  |
| O=C(C1NCCc2[nH]cnc21)N1CCc2nnc(-c3ccccc3)n2CC1 (stereo not drawn) | inactive |  |  |
| CCC(=O)N1Cc2ccccc2CC2(CCCN2C)C1 (stereo not drawn) |  | -18.2% [at 172 µM] |  |
| COc1ccc(C(=O)N2CC(c3nnc(-c4ccncc4)o3)C3(CCOCC3)C2)cn1 (stereo not drawn) |  | -1.02% |  |
| O=C(CC1CCCCC1)Nc1ccc(-c2nnc3n2CCCC3)cc1 |  | -3.57% |  |
| CCNC(=O)N1CCC(n2c(C)cnc2C2CCC2)CC1 | inactive |  |  |
| COc1ccc(NC(=O)c2ccc3c(c2)N(S(C)(=O)=O)CC3)cc1OC |  | -25% |  |
| O=C(N[C@H]1CCN2C(=O)c3ccccc3NC(=O)[C@H]12)c1cccs1 |  | 4.83% [at 172 µM] |  |
| CC[C@H]1CN(C(=O)c2cccnc2)CC[C@H]1CC(=O)NCc1cccnc1 |  | -7.23% [at 172 µM] |  |
| Cc1cccc(NC(=O)Cn2nc3n(c2=O)CCCC3)c1 | inactive |  |  |
| Cc1noc(C)c1[S+](=O)([O-])N1CCC(C(=O)N2CCC(c3nc4ncccc4[nH]3)CC2)CC1 |  | 1.37% |  |
| COc1ccc(CC(=O)NC2CCCc3c2[nH]c2ccccc32)cc1 (stereo not drawn) |  |  | 35.5 µM (active) |
| Cc1nc(-c2ccccc2OC2CN(S(=O)(=O)c3c(C)noc3C)C2)no1 |  | 3.92% |  |

| SMILES | outcome | activity change, negative = cytotoxicity | Potency |
| --- | --- | --- | --- |
| CC(C)c1nc(CCNC(=O)[C@H]2CNC[C@@H](C(=O)N3CCCC3)C2)cs1 |  | -4.75% |  |
| CC(=O)NC[C@@H]1C=C(C)[C@H](CC(=O)N2CCCC2)C[C@H]1C(C)C | inactive |  |  |
| O=C1c2cnc(-c3ccc(O)c(F)c3)nc2OCCN1Cc1ccccc1 |  | -28.2% [at 172 µM] |  |
| O=C(NC1CCc2nnc(C3CC3)n2CC1)c1ccco1 (stereo not drawn) |  | -27.7% |  |
| COc1ccc(CCNC(=O)c2nnn3cc(-c4ccccc4)[nH]c(=O)c23)cc1OC |  | 1.64% |  |
| CN1c2cc(C(=O)Nc3ccccc3)ccc2C(=O)N2CCCCCC21 (stereo not drawn) |  |  | 79.4 µM (active) |
| COc1ccc(CN2CCC3(CC(C(C)C)=NO3)C2)cc1 (stereo not drawn) |  | 3.43% [at 172 µM] |  |
| Cc1nnc([C@H]2CCN(Cc3ccc(F)cc3)C2)o1 |  | 2.67% [at 230 µM] |  |
| Cc1nc(CC(=O)N2C[C@@H](CN3CCCCCC3)[C@@H](CO)C2)cs1 |  | -2.94% |  |
| CCn1ccc(C(=O)N2CCCN(S(=O)(=O)c3ccccc3)CCC(=O)NCC2)n1 | inactive |  |  |
| O=C(c1ccc(Cl)cc1)N1CCCC(n2cc(-c3nc(-c4ccccc4)no3)nn2)C1 (stereo not drawn) |  |  | 35.5 µM (active) |
| O=C(NCc1ccccc1F)C1(c2ccc(Cl)cc2)CCOCC1 |  | -17.4% [at 172 µM] |  |
| N[C@@H]1CCN(Cc2cccc(Oc3ccc(F)cc3)c2)C[C@H]1O |  |  | 79.4 µM (active) |
| COc1ccc(CC(=O)N2CCC(C(=O)N3CCC(N4Cc5ccccc5C4=O)CC3)CC2)cc1 |  | -9.54% |  |
| COc1ccc(C2Cn3nnc(-c4noc(-c5ccc(OC)cc5C)n4)c3CO2)cc1 (stereo not drawn) |  | -11.1% |  |
| COc1ccc(-c2ccccc2CN)cc1 |  | -3.51% [at 172 µM] |  |
| O=C(Nc1ccccc1)O[C@@H]1CO[C@H]2[C@@H]1OC[C@@H]2NS(=O)(=O)c1cccc2cccnc12 |  | -18.1% |  |
| COc1ccc(-c2noc(-c3cccn3CC(=O)Nc3ccccc3)n2)cc1F |  | -1.07% |  |
| COc1ccc(-c2nc(C(C)C)nc3c2CCN(C(=O)Cc2ccccn2)CC3)cc1 |  | -14.6% |  |
| CCn1ccc(C(=O)N2C[C@@H](F)C[C@H]2C(=O)N2CCCCC2)n1 |  | 5.92% |  |
| COCCOCc1nc(C2CCCCN2C(=O)Nc2ccc(F)cc2F)no1 (stereo not drawn) |  | 0.297% |  |

| SMILES | outcome | activity change, negative = cytotoxicity | Potency |
| --- | --- | --- | --- |
| CC(=O)N1CCN(C(=O)c2cc(-c3cccc(F)c3)nc3c2cnn3C)CC1 |  | 2.75% |  |
| COCc1cc(=O)n(CC(=O)Nc2ccc(C)cc2)c(N2CCOCC2)n1 |  | 7.31% |  |
| CCOC(=O)[C@@H]1[C@@H](OC)C(=O)N(Cc2ccccc2)C12CCN(C(=O)c1ccc(F)cc1)CC2 |  | -20.8% |  |
| CCOC(=O)C1(Cc2ccc(F)cc2F)CCCN(Cc2cccc(OC)c2O)C1 (stereo not drawn) |  |  | 39.8 µM (active) |
| CC(=O)N1Cc2ccccc2CC2(CCCCN2C)C1 (stereo not drawn) |  | -7.55% [at 172 µM] |  |
| COc1ccc(-c2nnc3n2CCN([S+](C)(=O)[O-])C3)cc1 |  | -14.1% [at 172 µM] |  |
| CN(CCCNC1CCC2(CCNCC2)CC1)c1ccccc1 |  |  | 79.4 µM (active) |
| O=C(c1ccc(F)cc1)N1CCC(N2CC3CC(C2)[C@H]2CCCC(=O)N2C3)CC1 (stereo partly drawn) |  | 5.13% |  |
| CNC(=O)[C@@H]1CN(C(=O)c2cnc(C)cn2)C[C@H]1COC | inactive |  |  |
| COc1ccc(F)cc1-c1ccc(CN2CCC(N[S+](=O)([O-])c3ccccc3)C2)cc1 (stereo not drawn) |  |  | 44.7 µM (active) |
| COc1ccc(NC(=O)[C@@H]2C[C@@H](c3ccc(F)cc3)N(CCOc3ccccc3)C2)cn1 |  |  | 39.8 µM (active) |
| COc1cccc(CN2CCOC3CCN(C(=O)c4cccnc4)CC3C2=O)c1 (stereo not drawn) |  | -13% [at 172 µM] |  |
| COc1ccccc1-c1cccc(CN2CCCC(C(=O)NCC3CC3)C2)c1 (stereo not drawn) |  |  | 39.8 µM (active) |
| Cc1nccn1CC(=O)NCC1CCN(c2cc(-c3ccccc3)[nH]n2)CC1 |  | 0.823% |  |
| COc1ccc(CCC(=O)N2C[C@@H](Oc3ccccc3)C[C@H]2C(=O)N2CCOCC2)cc1 |  | -0.714% |  |
| NC(=O)[C@@H]1C[C@H](Oc2ccccc2)CN1C(=O)Cc1cccc(F)c1 | inactive |  |  |
| O=[S+]1([O-])NC2(CCN(Cc3ccccc3)CC2)COc2ccccc21 |  | -3.51% |  |
| Cc1cccc(-c2cccc(NC(=O)C3CCCN(C(=O)CC(F)(F)F)C3)c2)c1 (stereo not drawn) |  |  | 31.6 µM (active) |
| COC(=O)N1CCCC(C(=O)N2CCC3(CC2)CC(=O)Nc2ccccc2O3)C1 (stereo not drawn) |  | -25.2% |  |
| Cc1cnc(C(=O)NC2CC(c3nnc(CO)n3C3CC3)C2)[nH]1 (stereo not drawn) |  | 4.88% |  |
| CCN(Cc1cnn(CC)c1)C(=O)C1CCCCC(=O)N1Cc1cccc(OC)c1 (stereo not drawn) |  | -4.72% |  |
